# Assay outcomes from PubChem BioAssay.
# TGFb SMAD3 inh: qHTS for Inhibitors of TGF-b; 410,000 tested, 1.2% active; Potency, µM (doses to about 46.1 µM), hits mostly inhibitors; HepG2 CAGA-GFP TGF-b/SMAD3 reporter, GFP fluorescence, 18 h; TGF-beta stimulated, 500 pg/mL final; note: nearly all actives have a fitted effect of over 65% in size
#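 Inhibition was scored as loss of TGF-beta-induced (500 pg/mL final, 18 hours, 37 degrees C) GFP in HEPG2 cells carrying a CAGA-GFP reporter, in DMEM with 1% FBS. Well GFP was summed per cell; Activity was normalised to unstimulated and stimulated DMSO wells, then concentration-response fitting.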
# TDP1 cell CPT: qHTS for Inhibitors of human tyrosyl-DNA phosphodiesterase 1 (TDP1): qHTS in cells in presence of CPT; chicken DT40 Tdp1-/-;hTDP1 cells + 20 nM CPT, ATP luminescence, 48 h; Potency, µM (doses to about 46.2 µM), usual class: inhibitors; 420,000 tested, 12% active; AID 686979, 2013; note: nearly all actives have a fitted effect of over 55% in size
#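 Chicken DT40 Tdp1-/- cells stably complemented with human TDP1 were seeded at 400 cells/well in medium containing 20 nM camptothecin, exposed to pin-transferred compounds, and grown at 37 °C for at least 48 hr. Viability was read as ATP luminescence.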
# S-ASM inh: Inhibitors of Secretory Acid Sphingomyelinase (S-ASM): qHTS; placental ASM, HMU-PC fluorogenic substrate, 60 min; Potency, µM (doses to about 57.5 µM), hits mostly inhibitors; 340,000 tested, 0.006% active; AID 504937, 2011
# Target sequence (P17405 47-631 limits assumed): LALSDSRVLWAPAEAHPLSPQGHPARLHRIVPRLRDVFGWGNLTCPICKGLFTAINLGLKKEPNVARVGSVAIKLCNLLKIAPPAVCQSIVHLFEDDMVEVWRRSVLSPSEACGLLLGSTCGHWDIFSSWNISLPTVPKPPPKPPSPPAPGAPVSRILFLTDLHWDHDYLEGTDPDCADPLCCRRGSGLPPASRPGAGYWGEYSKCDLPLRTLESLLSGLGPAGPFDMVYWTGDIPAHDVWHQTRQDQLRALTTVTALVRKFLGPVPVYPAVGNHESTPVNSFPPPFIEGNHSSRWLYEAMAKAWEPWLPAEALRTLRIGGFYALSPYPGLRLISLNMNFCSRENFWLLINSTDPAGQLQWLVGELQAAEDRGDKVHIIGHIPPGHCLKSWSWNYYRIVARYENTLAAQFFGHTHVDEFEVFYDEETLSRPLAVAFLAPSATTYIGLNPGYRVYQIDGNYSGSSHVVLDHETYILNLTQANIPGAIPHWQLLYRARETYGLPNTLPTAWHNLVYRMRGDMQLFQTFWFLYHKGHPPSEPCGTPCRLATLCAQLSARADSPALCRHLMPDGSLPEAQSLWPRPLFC
#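 HMU-PC0 cleavage (9 uM final) by human placental ASM, 60 min at 37 °C following 10 min compound exposure at RT; stopped at pH 10, fluorescence Ex 386/Em 447 nm.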
# TDP1 cell noCPT: qHTS for Inhibitors of human tyrosyl-DNA phosphodiesterase 1 (TDP1): qHTS in cells in absence of CPT; DT40 Tdp1-/- hTDP1 cells, no CPT, ATP luminescence, 48 h; Potency, µM (series often up to 46.2 µM), usual class: inhibitors; 420,000 tested, 15% active; AID 686978, 2013; note: nearly all actives have a fitted effect of over 55% in size
#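 Chicken DT40 Tdp1-/- cells stably complemented with human TDP1 were seeded at 400 cells/well with DMSO in place of 20 nM camptothecin. After compound pinning, cells grew at least 48 hr at 37 °C; viability read by CellTiter-Glo luminescence.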
# IL-1B inflam inh: qHTS for Inhibitors of Inflammasome Signaling: IL-1-beta AlphaLISA Primary Screen. THP-1 LPS/ATP IL-1B secretion, AlphaLISA, 16 h; stronger effect = lower value. activity change, % at 57.5 µM. 360,000 tested, 4.7% active. AID 743279, 2014; in the data active = activity change below about -50%; inconclusive = mostly about -30% to -49%
#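 THP-1 cells pretreated 1 hr with compounds (up to 57.5 uM final), then stimulated with LPS (250 ng/mL final) plus ATP (1.25 mM final); secreted IL-1B measured by AlphaLISA after 16 hr, decreased signal indicating inhibition.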
# HepG2 tox: qHTS for Inhibitors of TGF-b: Cytotox Counterscreen; HepG2 CAGA-GFP viability, ATP luminescence, 18 h; Potency, µM (doses to about 46.1 µM), usual class: cytotoxic; 410,000 tested, 0.76% active; AID 588856, 2011
#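 HepG2 CAGA-GFP cells (1000/well, DMEM with 1% FBS) received compound, then TGF-beta at 500 pg/mL final, and were incubated 18 hours at 37 degrees C. Viability was read by CellTiter-Glo luminescence. Media-only wells were set as complete cell-killing and DMSO as no toxicity.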
# A number is an active result; . = inactive; ? = inconclusive; / = no result given; ! = a repeat was not active; [ ] = dose if it differs, or a comment. An excerpt weighted towards active compounds, which were near 19% of everything screened. Unless noted, calls come from the whole dose curve; as a rule, active = well fitted curve in the direction sought with a large enough effect; inconclusive = small, poorly fitted or top-dose-only effect, or another doubt; inactive = no such curve, though single readings can be large; an effect the other way counts as inactive or inconclusive.
SMILES,TGFb SMAD3 inh,TDP1 cell CPT,S-ASM inh,TDP1 cell noCPT,IL-1B inflam inh,HepG2 tox
O=C(c1ccc2c(c1)N(Cc1ccccc1)C(=O)c1ccccc1S2(=O)=O)N1CCc2ccccc21,/,4.11µM,/,3.26µM,/,.
CC1CCN(C(=O)CCn2c(=O)oc3ccc(Cl)cc32)CC1,.,.,/,.,.,.
Cc1cc(C)cc(NC(=O)c2cn3c4c(ccc(Cl)c4c2=O)OC(C)C3)c1 (stereo not given),.,.,/,.,/,.
Cc1ccn2c(NC3CCCCC3)c(-c3ccc(SC4CCCCC4)cc3)nc2c1,/,?,/,23.1µM,.,/
Cc1nc2ccccn2c1C(=O)NNC(=S)Nc1ccc(Cl)cc1,.,?,.,18µM,.,.
Cc1c(CCOC(=O)c2ccccc2)sc[n+]1CC(=O)c1ccc(Br)cc1,.,?,.,?,-65,.
COc1ccc(NC(=O)CNc2cccc(S(=O)(=O)N3CCCCCC3)c2)c([N+](=O)[O-])c1,.,?,.,?,.,.
COc1ccccc1N1CCN(c2ncnc3onc(C)c23)CC1,.,?,/,15µM,/,.
CCc1nc2c(OCC(=O)C(C)(C)C)cccn2c1N(C)C(=O)C1CC1,?,.,/,.,.,.
O=C1NC[C@H](Cc2ccccc2)N(C[C@H]2CCCN2C[C@H](Cc2ccccc2)N2C[C@H](Cc3ccccc3)N(CC3CCCCCC3)C(=O)C2=O)C1=O,?,?,.,16µM,-69,.
COc1ccc(-c2cc3nc(-c4ccccc4)cc(N4CCN(C(C)=O)CC4)n3n2)cc1,.,.,/,2.6µM,.,.
Cc1ccc(S(=O)(=O)N2CCN(c3nc(-c4cccs4)nc4ncccc34)CC2)cc1,.,?,/,?,/,.
CCC1CN(S(=O)(=O)c2cc(-c3cc(C)no3)ccc2C)c2cc(Cl)ccc2O1 (stereo not given),.,13µM,/,23.1µM,/,.
O=C(NCCc1c[nH]c2ccccc12)/C(=C\c1cccnc1)NC(=O)c1ccccc1F,.,.,.,?,.,.
CCOc1ccc2[nH]c(=O)c(CN(Cc3ccc(C)cc3)C(=O)N3CCCC3)cc2c1,.,?,.,21µM,.,.
CCCC(=O)Nc1cc(C(=O)NCc2ccccc2)ccc1S(=O)(=O)c1ccc(Cl)cc1,.,21µM,/,21µM,/,.
Cc1ccccc1-c1cc2nc(NCc3ccncc3)n(C)c(=O)c2s1,.,?,/,?,.,.
Cc1csc(NC(=O)c2ccc(C)c([N+](=O)[O-])c2)n1,?,?,.,16µM,.,.
CC[n+]1c(C)n(-c2ccccc2)c2ccc(C(=O)OC)cc21,.,.,.,.,.,.
Cc1cc(C(=O)NC2CCCN(Cc3ccc(Cl)cc3)C2)n(C)n1 (stereo not given),.,?,.,?,.,.
Cc1ccc(/C=C/C(=O)Nc2ccc([N+](=O)[O-])cc2)o1,?,?,.,?,.,.
CC(C)c1ccc(N2C=Nc3ccc(C(C)C)cc3C2)cc1,?,?,.,?,-97,.
Cc1nc2nc(C)c(NS(=O)(=O)c3cccs3)c(=O)n2[nH]1,.,.,.,.,.,.
COc1ccccc1CNC(=O)CCC1N=C2c3ccccc3N=C(SCC(=O)Nc3ccc(N(C)C)cc3)N2C1=O (stereo not given),.,?,/,21µM,/,.
O=C(NCc1ccccc1)c1cccc(NC(=O)C2CC2)c1,.,.,.,.,.,.
SMILES,TGFb SMAD3 inh,TDP1 cell CPT,S-ASM inh,TDP1 cell noCPT,IL-1B inflam inh,HepG2 tox
COc1ccc(Oc2nc3c(c(=O)n(Cc4ccccc4Cl)c(=O)n3C)n2C)cc1,.,?,/,6.5µM,/,.
Cc1noc(C)c1S(=O)(=O)N1CCC(C(=O)O)CC1,.,.,.,.,.,.
COC(=O)c1ccc(N=c2sc(C(=O)OC)cc(=O)n2C)cc1,.,21µM,.,26µM,.,.
C=C1CC2C(CCC3(C)C2CCC3(O)C(C)=O)C2(C)CCC(=O)C=C12 (stereo not given),.,?,.,25.9µM,-92.0,.
CCOC(=O)c1c(C)oc2ncnc(N3CCN(c4ccccc4)CC3)c12,?,8.2µM,/,8.2µM,/,.
COc1ccc(N(C)C(=O)Cc2c(C(=O)O)n(C)c3ccccc23)c(OC)c1,.,.,.,.,.,.
S=C(Nc1ccc(Cl)c(Cl)c1)NC1CCCCC1,?,?,.,18µM,-95,.
COc1cccc2cc(-c3nnc(SCC(=O)Nc4ccc(NC(C)=O)cc4)n3C)oc12,.,.,.,.,.,.
CCn1cc2nc(SCc3cc(C)ccc3C)n(Cc3ccc(Cl)cc3)c(=O)c2n1,?,?,/,?,/,.
COc1ccc(/C=C/c2c(-c3cccc(C)c3)oc3ccc(N4CCOCC4)cc23)cc1,.,?,.,.,.,.
CC(C(=O)N1CCCCC1)N(C)CC(=O)Nc1ccc(F)c(F)c1F (stereo not given),.,.,/,.,.,.
COC(=O)Cn1c(=NC(=O)CSC(C)=O)sc2ccccc21,.,?,.,?,.,.
CCCc1cc(=O)[nH]c(-n2[nH]c3c(c2=O)CCCC3)n1,.,16µM,.,21µM,.,.
Cn1c(=O)c2c(-c3ccccc3)n(-c3ccccc3)cc2n(C)c1=O,.,3.7µM,/,4.6µM,.,.
Cn1c(CN2CCOCC2)nc2cc(NC(=O)c3ccccc3Cl)ccc21,.,.,.,.,.,.
Cc1ccccc1NC(=O)CCc1c(C)nn(-c2ccc(N3CCCCC3)nn2)c1C,.,16µM,.,21µM!,.,.
CCOC(=O)[C@]12CCC=C1N(Cc1ccc(Cl)cc1Cl)C(=O)[C@H](CC(=O)NCC13CC4CC(CC(C4)C1)C3)C2,/,?,/,21µM,.,/
COc1ccc(N2CCN(C(=O)c3ccc4c(c3)N(Cc3cccc(Cl)c3)C(=O)c3ccccc3S4(=O)=O)CC2)cc1,?,.,/,.,/,.
COc1ccc2nc(NC(=O)c3ccccc3[N+](=O)[O-])sc2c1,.,.,.,.,.,.
CC(Oc1cccc(Br)c1)C(=O)NNC(=O)c1ccccn1 (stereo not given),?,2.9µM,.,2.3µM,.,.
COc1cccc(-c2ccc(NC(=O)C3CCCN(Cc4ccccn4)C3)cc2)c1 (stereo not given),.,?,/,?,.,.
